“And” between values parts separate entries of the source, which are not always exact repeats. Equal values may be shown once. Records with an inconclusive call do not appear. The source made the active and inactive calls. How the source made its calls, unless noted: active means hit-call score of the fitted dose curve at least 0.9, where 1 is the maximum; inactive means score below 0.9.

Experiment [1] can be described thus: CCTE_Deisenroth_5AR_NBTE_donor: CCTE's 5alpha-reductase NanoBRET Target Engagement Assay […], Deisenroth Lab (AID 2284319). The following applies: actives raise or lower the signal. A digest of the protocol:
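Donor NanoLuc luminescence at 460-20 nm is the read-out, serving artifact detection. Transiently expressed SRD5A2-NanoLuc in HEK293T; 5 h total chemical exposure, testosterone tracer added for the final 2 h; fitting bidirectional relative to DMSO baseline.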
In general terms: Bioluminescence resonance energy transfer reports proximity on the nanometre scale.

Experiment [2] is described as follows: CCTE_Deisenroth_5AR_NBTE_acceptor: CCTE's 5alpha-reductase NanoBRET Target Engagement Assay - Autofluorescence Screen, Deisenroth Lab (AID 2284321). Conditions: actives raise or lower the signal. A digest of the protocol: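 Acceptor-channel fluorescence flags artifacts, with excitation fixed at 460 nm. Nominal 100 uM chemical samples were read in triplicate runs, and signal changes were fitted in both directions relative to DMSO.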

Experiment [3] in a line: IUF_NPC2a_radial_glia_migration_120hr: Leibniz Research Institute for Environmental Medicine (IUF) 120-hour Neural Progenitor Cell Migration Assay for Radial Glia Migration (NPC2a) (AID 2284298). A digest of the protocol: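 Migration distance in um, sphere core edge to migration-area edge, derived by nuclei-density algorithm from Hoechst images after 120 h compound exposure. Primary hNPC spheres differentiated on poly-D-lysine/laminin in N2 medium, 37C; medium half-replaced day 3.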

A short description of experiment [4]: IUF_NPC2a_radial_glia_migration_72hr: Leibniz Research Institute for Environmental Medicine (IUF) 72-hour Neural Progenitor Cell Migration Assay for Radial Glia Migration (NPC2a) (AID 2284299). In outline: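 Human fetal cortex (GW 16-19) neural progenitor spheres, 0.3 mm, plated on poly-D-lysine/laminin in N2 differentiation medium with compound from day 0. Radial glia migration distance (um, sphere core edge to migration edge) measured manually in four directions on 72 h brightfield images; well mean used.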

A short description of experiment [5]: IUF_NPC2b_neuronal_migration_120hr: Leibniz Research Institute for Environmental Medicine (IUF) 120-hour Neural Progenitor Cell Migration Assay for Neuron Migration (NPC2b) (AID 2284300). In outline: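 TUBB3-positive neurons are imaged after 120 h of differentiation, and their mean distance from the sphere edge is normalised to radial glia migration. Single 0.3 mm fetal hNPC spheres on poly-D-lysine/laminin received 7 compound concentrations, ≤0.1% DMSO, refreshed at day 3.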

A short description of experiment [6]: IUF_NPC3_neuronal_differentiation_120hr: Leibniz Research Institute for Environmental Medicine (IUF) 120-hour Neuronal Differentiation Assay (NPC3) (AID 2284301). In outline: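 Single 0.3 mm neurospheres from human fetal cortex were plated in differentiation medium containing test compound. Medium was half-replaced on day 3. After 120 h cells were fixed, immunostained and imaged, and neuronal fraction was scored against DMSO control.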

The nature of experiment [7]: IUF_NPC4_neurite_length_120hr: Leibniz Research Institute for Environmental Medicine (IUF) 120-hour Neuronal Morphology Assay for Neurite Length (NPC4) (AID 2284302). In outline:
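Read-out is mean neurite length in µm of TUBB3-positive neurons, skeletonized from high-content fluorescence images after 120 h. Single 0.3 mm primary human neural progenitor spheres differentiated on poly-D-lysine/laminin under continuous compound exposure; DMSO was baseline.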

Experiment [8] can be described thus: IUF_NPC5_oligodendrocyte_differentiation_120hr: Leibniz Research Institute for Environmental Medicine (IUF) 120-hour Oligodendrocyte Differentiation Assay (NPC5) (AID 2284304; active means hit-call score of the fitted dose curve at least 0.9, where 1 is the maximum;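 further: primary human fetal neural progenitor spheres plated to migrate and differentiate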). A digest of the protocol:
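Oligodendrocyte differentiation scored as O4-positive cells, found by CNN image analysis, as percent of Hoechst-stained nuclei in the migration area. Scoring followed 5 days of exposure of plated hNPC neurospheres differentiating in DMEM/F12 N2 medium at 37C, with compound refreshed at day 3.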

A short description of experiment [9]: IUF_NPC4_neurite_area_120hr: Leibniz Research Institute for Environmental Medicine (IUF) 120-hour Neuronal Morphology Assay for Neurite Area (NPC4) (AID 2284305; active means hit-call score of the fitted dose curve at least 0.9, where 1 is the maximum). A digest of the protocol:
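Neurite area is read out as the mean pixel area, excluding nuclei, of skeletonized TUBB3-positive neurons imaged after 120 h. Primary human neural progenitor spheres differentiated on poly-D-lysine/laminin with compound present from day 0. Activity was referenced to DMSO controls.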

Experiment [10] in a line: IUF_NPC2-5_cytotoxicity_72hr: Cytotoxicity Assessment at 72 hours in the Leibniz Research Institute for Environmental Medicine (IUF) Neural Progenitor Cell Migration and Differentiation Assay for Cytotoxicity (NPC2-5) (AID 2284306; active means hit-call score of the fitted dose curve at least 0.9, where 1 is the maximum;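 further: LDH release into supernatant measured by resorufin fluorescence marking membrane damage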). A digest of the protocol: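 Membrane integrity loss was scored from fluorescence (RFU) of resorufin generated by LDH in culture supernatant, 72 h after dosing. Differentiating human progenitor spheres received seven serial compound concentrations alongside a solvent control.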

The nature of experiment [11]: IUF_NPC2-5_cell_number_120hr: Cell Number Assessment at 120 hours in the Leibniz Research Institute for Environmental Medicine (IUF) Neural Progenitor Cell Migration and Differentiation Assay (NPC2-5) (AID 2284308).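 Further: count of Hoechst-stained nuclei in migration zone around plated human neural progenitor spheres.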 In outline: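 Counting of all Hoechst-stained nuclei in the migration area at 120 h, versus DMSO control. Primary hNPC spheres differentiated on poly-D-lysine/laminin in N2 medium at 37C, dosed from day 0 (7 concentrations, DMSO ≤0.1%), half-refed day 3.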

The nature of experiment [12]: IUF_NPC2-5_viability_120hr: Viability Assessment at 120 hours in the Leibniz Research Institute for Environmental Medicine (IUF) Neural Progenitor Cell Migration and Differentiation Assay (NPC2-5) (AID 2284312). In outline: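 Alamar blue resorufin fluorescence read after 5 days of differentiation, with compound present from day 0 and replenished at day 3. Primary hNPC spheres on laminin-coated plates, 37C; seven concentrations plus solvent control, fitted against DMSO.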

The nature of experiment [13]: CCTE_Mundy_HCI_iCellGluta_NOG_NeuriteLength: CCTE's Neurite Outgrowth Assay in iCellGluta cells for Neurite Length, Mundy Lab (AID 2284318; active means hit-call score of the fitted dose curve at least 0.9, where 1 is the maximum). In outline: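 Automated high-content imaging of betaIII-tubulin (Alexa Fluor-488) and Hoechst-stained cells gave neurite length, normalized to the DMSO baseline.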
Experiment [14] can be described thus: IUF_NPC2-5_cytotoxicity_120hr: Cytotoxicity Assessment at 120 hours in the Leibniz Research Institute for Environmental Medicine (IUF) Neural Progenitor Cell Migration and Differentiation Assay (NPC2-5) (AID 2284307; active means hit-call score of the fitted dose curve at least 0.9, where 1 is the maximum;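 on AC50: LDH released into supernatant as membrane damage marker via resorufin fluorescence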). In outline: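 Membrane-integrity loss measured as LDH activity in medium supernatant via resazurin-to-resorufin fluorescence after 120 h exposure. hNPC spheres from GW 16-19 fetal cortex differentiated on poly-D-lysine/laminin, 37C, medium half-refreshed day 3; seven concentrations, DMSO max 0.1%.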

Experiment [15] deals with IYD (gene 389434). In words: CCTE_GLTED_hIYD: CCTE's human Iodotyrosine Deiodinase (xIYD) Inhibition Assay, Great Lakes Toxicology and Ecology Division (GLTED) Lab (AID 2284317; active means hit-call score of the fitted dose curve at least 0.9, where 1 is the maximum;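 further: cell-free human IYD enzyme made in baculovirus insect cells; iodide freed from monoiodotyrosine measured by cerium arsenite color change at 420 nm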). A digest of the protocol:
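Human IYD expressed in a baculovirus-insect cell system was incubated 3 h with monoiodotyrosine and test chemical. Released iodide, separated on Dowex columns, was quantified by the Sandell-Kolthoff reaction at 420 nm; plates were normalized to MNT and DMSO/NaOH controls.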

Read-out in experiment [16]: CD69, CD69 (gene 969)
In words: BSK_LPS_CD69: BioMAP Diversity Plus: LPS Assay for CD69 Biomarker Activity (AID 2284303). Conditions: primary human HUVEC with PBMC. A digest of the protocol:
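Human umbilical vein endothelial cells co-cultured with PBMC under LPS stimulation, chemical exposure 24 h; cell-surface CD69 measured by ELISA and fitted in the positive direction versus DMSO.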

With `O=c1[nH]c(=O)n(Cl)c(=O)n1Cl`, the compound was classed as inactive in experiment [1] and in experiment [2].
As for `Cc1ccccc1OP(=O)(Oc1ccccc1C)Oc1ccccc1C`, the figures for the AC50 in [3], in experiment [8] and in experiment [13] were 10 µM (active), 6.47 µM (active) and 8.67 µM (active), respectively. Besides, the outcome in experiment [4], in experiment [5], in experiment [6], in experiment [7], in experiment [9] and in [10] was inactive. In addition, the call in experiment [11] and in experiment [12] was inactive.
With `Cc1cc(C(F)(C(F)(F)F)C(F)(F)F)ccc1NC(=O)c1cccc(I)c1C(=O)NC(C)(C)CS(C)(=O)=O`, the compound was called inactive in experiment [3], in experiment [4], in experiment [5], in [6], in experiment [7] and in experiment [9]. The outcome in experiment [10], in [11], in experiment [12] and in experiment [13] was inactive. Besides, the AC50 is 4.22 µM (active) in [8] and 1.5 µM (active) in [14].
Consider `N#CCCC(Br)(C#N)CBr` (configuration not stated), for which the AC50 in experiment [1] was 62.1 µM (active); in experiment [2], 54.4 µM (active).
Regarding `Oc1cc(Cl)c(Cl)cc1Cl`, the compound was called inactive in experiment [15].
As to `O=C(CCl)Nc1ccccc1`, the outcome in experiment [15] was inactive.
Regarding `CC(=Cc1ccccc1)[N+](=O)[O-]`, the outcome in experiment [1] and in experiment [2] was inactive.
Take `CCCCCCCCCCCCOS(=O)(=O)O`: the concentration at half-maximal activity (AC50) in experiment [15] is 62.8 µM (active) and 56.8 µM (active).
On to `CCOCn1c(-c2ccc(Cl)cc2)c(C#N)c(Br)c1C(F)(F)F`, for which the AC50 was 63.4 µM (active) in experiment [3]; 36.6 µM (active) in [4]; 35.4 µM (active) in [5]; 5.42 µM (active) in [6]; 14.4 µM (active) in [7]; 5.56 µM (active) in experiment [8]. Also, the AC50 in [9] is 13.4 µM (active); in experiment [10], 50 µM (active); in experiment [14], 41.7 µM (active); in [11], 84.8 µM (active); in experiment [13] it was 14.1 µM (active). Besides, in experiment [12], the compound was called inactive.
Turning to `Nc1ccc(N)cc1`, the result in [15] was inactive.
`CCC[CH2][Sn]([Cl])([Cl])[CH2]CCC`: the AC50 in experiment [1] was 4.46 µM (active); in experiment [2], 5.59 µM (active).
Turning to `CCCCOC(=O)COC(=O)c1ccccc1C(=O)OCCCC`, the outcome in [16] was inactive.
Regarding `CC1(C)[C@H](C(=O)O[C@H](C#N)c2cccc(Oc3ccccc3)c2)[C@@H]1/C=C(\Cl)C(F)(F)F`, the compound was called inactive in [3], in experiment [4], in [5], in experiment [6], in experiment [7] and in experiment [9]. Further, the compound was classed as inactive in experiment [10], in experiment [14], in experiment [12] and in experiment [13]. Further, the results for the AC50 in experiment [8] and in experiment [11] were 0.983 µM (active) and 0.586 µM (active), respectively.
Consider `CCOP(=S)(OCC)O/N=C(\C#N)c1ccccc1`, for which the result in experiment [1] and in experiment [2] was inactive.
Take `O=C(Cc1ccccc1)OCCc1ccccc1`: in experiment [16], the outcome was inactive.
Turning to `O=[N+]([O-])c1ccccc1O`, the call in experiment [1] and in experiment [2] was inactive.
As to `O=c1nc(O)n(Cl)c(=O)n1Cl`, the result in [1] and in [2] was inactive.

By AC50 is commonly meant the midpoint of the concentration-response curve, whichever way the signal moves.

For the origin of these results see PubChem BioAssay (EPA / NIEHS).
